Active and inactive are the calls of the source. The calls were made as follows: active = hit-call score of the fitted dose curve at least 0.9, where 1 is the maximum; inactive = score below 0.9.
assay: CEETOX_H295R_MTT_cell_viability: Viability Assessment in the CeeTox HT-H295R MTT Assay (AID 2283718);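 as to AC50: curve fitted both ways so AC50 may mark viability loss or gain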
Procedure: CEETOX_H295R is a cell-based, multiplexed-readout assay that uses H295R, a human adrenal gland cell line, with measurements taken at 48 hours after chemical dosing in a 96-well plate.CEETOX_H295R_MTT_cell_viability is one of 23 assay component(s) measured or calculated from the CEETOX_H295R assay. It is designed to make measurements of cell number, a form of viability reporter, as detected with […] signals by MTT cytotoxicity assay technology.The assay component endpoint CEETOX_H295R_MTT_cell_viability was analyzed with bidirectional fitting relation to DMSO as the negative control and baseline of activity. Using a type of viability reporter in the MTT cytotoxicity assay, gain or loss-of-signal activity can be used to monitor cellular processes to understand changes in proliferation. To generalize the intended target to other relatable targets, this assay endpoint is annotated to cell cycle, where the subfamily is proliferation.
Cell culture and media preparation procedures were conducted in accordance with OECD Test No. 456 guidelines, with minor modifications. H295R cells (ATCC CRL-2128) were expanded for 5 passages and frozen in batches in liquid nitrogen. Prior to the steroidogenesis assay, H295R cells were thawed and passed at least 4 times. The maximum passage was 10. Cells were maintained in a 1:1 mixture of DMEM/F12 supplemented with 5ml/L ITS+ Premix (BD Bioscience) and 12.5 ml/L Nu-Serum (BD Bioscience). After seeding cells into 96-well plates at 50-60% confluency, cells were allowed to adhere overnight. Prior to chemical testing, culture medium was replaced with 175 uL medium containing 10 uM forskolin to stimulate steroidogenesis for 48 hours. Following prestimulation, forskolin medium was replaced with medium containing test chemical solubilized in DMSO (ensuring a final concentration of 0.1% DMSO). Test chemicals were incubated for 48 hours, then the medium was removed and split into 2 vials containing approximately 75uL each, and stored at -80 C prior to hormone analysis. For steroid quantification, media samples were shipped to OpAns, LLC (Durham, NC) on dry ice, and samples were thawed to room temperature prior to liquid-liquid extraction. Steroid hormones were extracted from media samples using methyl tertbutyl ether (MTBE). An extra derivatization with dansyl chloride was included for estrogen (estrone and estradiol) detection only. Steroid hormones were separated by HPLC, eluted using a reverse phase C18 gradient with electrospray positive ionization, followed by quantification by tandem mass spectrometry (MS/MS). Data were acquired on a MassHunter Workstation Acquisition version B03.01 (Agilent Technologies, Inc.) and processed using MassHunter Quantitative Analysis for QQQ. Accuracy was determined for each hormone analyte from 3 standards to determine upper and lower limits of quantification (ULOQ and LLOQ, respectively) using a 7-point standard curve. Precision and accuracy of the extraction and quantification methods were calculated as the percent relative standard deviation (%RSD) of the spiked standards and percent spiked standard recovered, respectively. The goal was to achieve 100% accuracy (i.e., recover all spiked-in standard at quantification with minimal loss during run time) and good precision (i.e., have %RSD <15% to ensure reproducibility). Test medium was removed following chemical exposure, and cell viability was evaluated in the same wells by MTT. MTT procedures were as follows: after removal of test medium, 500 uL of 0.5 mg/ml of 3-[4,5-dimethylthiazol-2-y]2,5-diphenyltetrazoliumbromide solution was added to the cells. Following a 4-hour incubation at 37 C and 5% CO2 to allow formazan-crystal formation, the MTT solution was removed and blue formazan salt crystals were solubilized using 500uL anhydrous isopropanol with shaking for 20 minutes. Absorbance was read at 570 and 650nm using a Packard Fusion microplate reader. […]

With `O=C(Nc1ccc([N+](=O)[O-])cc1Cl)c1cc(Cl)ccc1O` as the molecule, how does the outcome read?
The outcome was “inactive”.

With `CC(=O)S[C@@H]1CC2=CC(=O)CC[C@]2(C)[C@H]2CC[C@@]3(C)[C@@H](CC[C@@]34CCC(=O)O4)[C@H]12` as the molecule, how does the outcome read?
The outcome was “inactive”.

For `CCCCC(CC)CN1C(=O)C2C3C=CC(C3)C2C1=O` (configuration not stated), which outcome is on record?
Its outcome is “inactive”.

For `CCCCOC(=O)[C@@H](C)Oc1ccc(Oc2ccc(C(F)(F)F)cn2)cc1`, which outcome is on record?
The outcome was “inactive”.

Which outcome does the source give for `C=CCOC(Cn1ccnc1)c1ccc(Cl)cc1Cl` (configuration not stated) here?
Its outcome is “inactive”.

For `C[C@]12C[C@H](O)[C@H]3[C@@H](CCC4=CC(=O)CC[C@@]43C)[C@@H]1CC[C@@H]2C(=O)CO`, which outcome is on record?
The outcome was “inactive”.

With `c1ccc(Nc2ccccc2)cc1` as the molecule, how does the outcome read?
The outcome was “inactive”.

For `S=C(S)NCCNC(=S)S.[Mn+2].[S-]C([S-])=NCCN=C([S-])[S-].[Zn+2]`, which AC50 is on record?
Its AC50 is 1.19 µM (active).

For `c1ccc2[nH]c(-c3cscn3)nc2c1`, which outcome is on record?
The outcome was “inactive”.

Which outcome does the source give for `CCNc1nc(N)nc(Cl)n1` here?
Its outcome is “inactive”.

Which outcome does the source give for `CCCN(CCC)C(=O)SCC` here?
Its outcome is “inactive”.

For `CC1(C)C(C=C(Cl)Cl)C1C(=O)OCc1cccc(Oc2ccccc2)c1` (configuration not stated), which outcome is on record?
Its outcome is “inactive”.

Which outcome does the source give for `COC(=O)c1ccccc1C(=O)O` here?
The outcome was “inactive”.

For `CCCCCOC(=O)COc1cc(N2C(=O)C3=C(CCCC3)C2=O)c(F)cc1Cl`, which outcome is on record?
Its outcome is “inactive”.

For `CCCCOCCOCCOCc1cc2c(cc1CCC)OCO2`, which outcome is on record?
Its outcome is “inactive”.

For `CC(C)(C)[C@@H](O)[C@@H](Cc1ccc(Cl)cc1)n1cncn1`, which outcome is on record?
The outcome was “inactive”.

With `CCN(Cc1c(F)cccc1Cl)c1c([N+](=O)[O-])cc(C(F)(F)F)cc1[N+](=O)[O-]` as the molecule, how does the AC50 read?
Its AC50 is 13.3 µM (active).

For `CC(=O)[C@H]1CC[C@H]2[C@@H]3CCC4=CC(=O)CC[C@]4(C)[C@H]3CC[C@]12C`, which outcome is on record?
The outcome was “inactive”.

Which outcome does the source give for `C#CCOC(=O)[C@@H](C)Oc1ccc(Oc2ncc(Cl)cc2F)cc1` here?
Its outcome is “inactive”.

For `CCOC(=O)c1ccc(O)cc1`, which outcome is on record?
The outcome was “inactive”.

For `C#C[C@]1(O)CC[C@H]2[C@@H]3CCC4=CC(=O)CC[C@@H]4[C@H]3CC[C@@]21CC`, which outcome is on record?
Its outcome is “inactive”.

Which outcome does the source give for `CCCCC(CC)COC(=O)c1ccccc1C(=O)O` (configuration not stated) here?
The outcome was “inactive”.

With `Oc1ccc(C(c2ccc(O)cc2)C(Cl)(Cl)Cl)cc1` as the molecule, how does the outcome read?
Its outcome is “inactive”.

For `CN(C)C(=O)Nc1ccc(Cl)c(Cl)c1`, which outcome is on record?
Its outcome is “inactive”.

Which outcome does the source give for `CSC(=O)c1cccc2nnsc12` here?
The outcome was “inactive”.

With `CC(C)(c1ccc(O)cc1)c1ccc(O)cc1` as the molecule, how does the outcome read?
The outcome was “inactive”.

With `S=C([S-])NCCNC(=S)[S-].[Mn+2]` as the molecule, how does the outcome read?
The outcome was “inactive”.
